Experimental findings from PubChem BioAssay AID1851 (National Center for Advancing Translational Sciences (NCATS), 2009) are described below.

Out of some 16,000 compounds screened, about 5,800 (36%) were called active. Another 23% or so got no clear call; they are omitted. This is one part of the list. Values without a mark were called inactive. Calls follow the shape of the dose curve; as a rule, active = well fitted curve in the direction sought with a large enough effect; inconclusive = small, poorly fitted or top-dose-only effect, or effect the other way; inactive = no such curve, though single readings can be large or run the other way.
% is scaled to controls: 0 for no effect and ±100 for the full control effect.

In this assay the target is Cytochrome P450 2C19 (Homo sapiens) (UniProt P33261). In words: Cytochrome panel assay with activity outcomes. The settings on record: recombinant CYP, pro-luciferin dealkylation, luminescence, p450-cyp2c19; series mostly up to 57.1 µM; activity, negative = inhibition: at the top concentration.
Chain of Cytochrome P450 2C19 (Homo sapiens) (P33261 whole entry, looked up): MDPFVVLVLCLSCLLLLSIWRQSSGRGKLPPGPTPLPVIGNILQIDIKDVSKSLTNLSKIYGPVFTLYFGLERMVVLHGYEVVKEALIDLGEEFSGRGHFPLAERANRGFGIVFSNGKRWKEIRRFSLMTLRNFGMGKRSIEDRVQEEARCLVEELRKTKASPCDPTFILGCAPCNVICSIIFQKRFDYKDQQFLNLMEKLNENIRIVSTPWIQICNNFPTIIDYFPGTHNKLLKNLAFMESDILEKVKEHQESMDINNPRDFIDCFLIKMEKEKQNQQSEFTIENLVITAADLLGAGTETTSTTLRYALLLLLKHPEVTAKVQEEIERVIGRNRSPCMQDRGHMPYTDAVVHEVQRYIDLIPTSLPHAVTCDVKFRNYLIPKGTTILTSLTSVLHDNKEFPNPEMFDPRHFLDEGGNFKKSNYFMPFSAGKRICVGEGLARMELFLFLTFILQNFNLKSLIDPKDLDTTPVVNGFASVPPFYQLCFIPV
One may read the AC50 as the concentration giving half of the maximal activity seen. For `O=C(COc1ccc(Cl)cc1)N(Cc1ccccc1)c1ccccn1`, the AC50 is 0.501 µM (active).

Regarding `Cc1c(OC(=O)c2ccc([N+](=O)[O-])cc2)c2c(c[n+]1C)COC(C)(C)OC2`, the “activity, negative = inhibition” value is 20.4%.

As to `Cc1cccc(Nc2ccccc2C(=O)OCC(=O)NCc2ccco2)c1C`, the AC50 is 5.01 µM (active).

Take `CCOC(=O)n1ccn(C)c1=S`: the “activity, negative = inhibition” value is 10.6% [at 25.6 µM].

As for `O=C1Nc2ccccc2C(O)(C(=O)NCc2ccc3c(c2)OCO3)N1c1ccc(Cl)c(Cl)c1` (stereo not drawn), the “activity, negative = inhibition” value was -26.2%.

`COC(=O)N1CCC2(CC1)CN(c1ccccc1)C2`: the AC50 was 6.31 µM (active).

On to `C/C(=C\C(=O)c1ccc(Cl)cc1)NCc1ccc2c(c1)OCO2`, for which the AC50 was 2.51 µM (active).

Take `COc1ccc2[nH]cc(CCNc3ncncc3-c3ccccc3C(F)(F)F)c2c1`: the AC50 is 0.251 µM (active).

Take `COc1ccccc1CCn1c(=O)c(-c2ccc(F)c(F)c2)nc2cncnc21`: the AC50 is 1.26 µM (active).

Regarding `O=C(Nc1ccccc1N1CCOCC1)c1ccccc1[N+](=O)[O-]`, the “activity, negative = inhibition” value is -26.2%.

Turning to `Cc1ccccc1C(=O)Nc1ccc(N2CCOCC2)nc1`, the “activity, negative = inhibition” value was -14.6%.

As for `NCc1ccccc1CC(=O)N[C@@H]1C(=O)N2C(C(=O)O)=C(CSc3nnnn3CC(=O)O)CS[C@@H]12`, the “activity, negative = inhibition” value was 13.7% [at 25.6 µM].

Regarding `CC(C)COP(=O)(c1ccc(N(C)C)cc1)C(O)c1ccccc1F` (stereo not drawn), the AC50 is 5.62 µM (active).

Turning to `O=C(c1cccc(F)c1)N1CCC2(CCCN(c3ccccc3)C2)CC1`, the AC50 was 5.01 µM (active).

With `CC(=O)NCCc1ccc(O)c(O)c1`, the “activity, negative = inhibition” value is -0.0511%.

With `COC(=O)Nc1ccc2[nH]cc(CCNC(C)=O)c2c1`, the “activity, negative = inhibition” value is -26.7%.

For the molecule `COc1ccc(/C=N/NC(=O)c2cccc([N+](=O)[O-])c2)cc1OS(=O)(=O)c1ccc(C)cc1`, the AC50 is 3.16 µM (active).

For the molecule `C=N[C@H](C(=O)N[C@@H]1C(=O)N2[C@@H]1SC(C)(C)[C@@H]2C(=O)O)c1ccccc1`, the “activity, negative = inhibition” value was -3.23% [at 25.6 µM].

`COc1ccccc1S(=O)(=O)Nc1ccc(-c2nnc3n2CCCCC3)cc1`: the “activity, negative = inhibition” value is -33%.

`COc1ccc(NC(=S)Nc2ccccc2)cc1`: the AC50 was 2 µM (active).

In the case of `CCSC[C@@H](N)C(=O)O`, the activity, negative = inhibition is 17.8% [at 11.4 µM].

For `c1cncc(CNc2nc(-c3ccc4c(c3)OCO4)nc3ccccc23)c1`, the AC50 was 10 µM (active).

In the case of `O=C1/C(=C/c2cccnc2)SC(=S)N1Cc1ccco1`, the AC50 was 3.16 µM (active).

With `Nc1ccc(S(=O)(=O)Nc2nccs2)cc1`, the activity, negative = inhibition was 7.08% [at 25.6 µM].

Take `CCN(CC)CCCCCCCCOC(=O)c1cc(OC)c(OC)c(OC)c1`: the “activity, negative = inhibition” value is -15.4%.

`Cc1ccc(CC(=O)N2CC(C)OC(C)C2)cc1` (stereo not drawn): the AC50 is 8.91 µM (active).

For the molecule `Cc1cc(C)c2nc3c(c([C@H](O)[C@@H]4CCCCN4)c2c1)CC/C3=C/c1ccc(Cl)cc1`, the activity, negative = inhibition was -6.83% [at 11.4 µM].

Take `N=C(N)SCCN`: the AC50 entry was “inactive”.

As for `CC(C)C(=O)Nc1ccc(Sc2ccc(F)cc2)cc1`, the AC50 is 7.94 µM (active).

For the molecule `O/N=C/c1cc(Cl)ccc1OCc1cccc2ccccc12`, the AC50 was 1.58 µM (active).

For `COc1ccc(CNC(=O)C2CC(c3cccc([N+](=O)[O-])c3)=NO2)cc1` (stereo not drawn), the AC50 is 10 µM (active).

As for `C=CCc1cccc(C2Nc3ccccc3C(=O)N2O)c1O` (stereo not drawn), the AC50 is 1.58 µM (active).

As to `Cc1cnc(C(=O)OCC(=O)NC(C)C)cn1`, the “activity, negative = inhibition” value was -27%.

For the molecule `CC1CCCN(CCCNC(=O)C2CC(=O)N(c3ccc(F)c(Cl)c3)C2)C1` (stereo not drawn), the AC50 is 31.6 µM (active).

For the molecule `Cc1nn(C)c(C)c1CNC(=O)c1cnn2c1NC(c1ccccc1)CC2C(F)(F)F` (stereo not drawn), the “activity, negative = inhibition” value was -29.2%.

For `COc1ccc(S(=O)(=O)N(CCc2ccccc2)CC(=O)N2CCOCC2)cc1`, the AC50 was 10 µM (active).

As to `CS(=O)(=O)c1ccccc1COC(=O)Nc1ccc(Cl)cc1`, the AC50 was 2.51 µM (active).

Regarding `CCCCCC/C(C)=C1/SC(=S)NC1=O`, the half-maximal activity concentration (AC50) was 3.55 µM (active).

For `CCc1nnc(NC(=O)c2c(C)nn(-c3ccccc3)c2Cl)s1`, the AC50 is 20 µM (active).

Consider `CCCCCNCc1cccc(Br)c1`, for which the AC50 is 11.2 µM (active).

For the molecule `Cc1nc2ccccc2n1CC(=O)N/N=C\C=C\c1ccccc1`, the AC50 is 7.08 µM (active).

In the case of `COc1ccc(C(=O)CN2CCN(c3ccc(F)cc3)CC2)cc1OC`, the half-maximal activity concentration (AC50) was 14.1 µM (active).

In the case of `COC(=O)C(NNc1ccccc1)(NC(=O)c1ccccc1F)C(F)(F)F` (stereo not drawn), the AC50 is 2.24 µM (active).

On to `Cc1nn(C)c(Cl)c1S(=O)(=O)N[C@@H](c1ccccc1)[C@]1(C)C[C@H]1[C@@H](C)C(=O)Nc1ccc2ccccc2c1`, for which the “activity, negative = inhibition” value is -25.4%.

For the molecule `Cn1c(=O)c(-c2ccccc2)nc2cnc(Oc3ccccc3)nc21`, the “activity, negative = inhibition” value is -32.1%.

On to `O=S(=O)(O)[C@@H](c1ccccc1)[C@@H](O)c1ccccc1`, for which the activity, negative = inhibition is 3.73% [at 11.4 µM].

Take `CCN(CC)CCC(=O)Nc1ccc2c(c1)N(C(=O)CN(CC)CC)c1ccccc1CC2`: the “activity, negative = inhibition” value is -22.9%.

As to `CN(Cc1cccc2ccccc12)Cc1cccc2ccccc12`, the AC50 was 1.58 µM (active).

`CN1CCCN([C@@H](c2ccccc2)c2ccc(Cl)cc2)CC1`: the “activity, negative = inhibition” value was -31% [at 25.6 µM].

For the molecule `CC(C)n1nnnc1SCC(=O)NCc1ccc2c(c1)OCO2`, the AC50 is 5.01 µM (active).

Consider `COc1ccc2[nH]c(C(=O)c3ccccc3)cc2c1`, for which the “activity, negative = inhibition” value was -19.7%.

On to `CC1CCC(=NNC(=O)Cc2ccccc2)CC1` (stereo not drawn), for which the AC50 is 25.1 µM (active).

As for `CN1CCN(c2ncc3nc(-c4cn(C)c5ccccc45)c(=O)n(C)c3n2)CC1`, the “activity, negative = inhibition” value is -41.2%.

Turning to `NC(=S)Nc1cccc2cccnc12`, the “activity, negative = inhibition” value is -16.1%.

In the case of `COCCn1c(=O)c(-c2ccc(OC)cc2)nc2cnc(Nc3cccc(OC)c3)nc21`, the “activity, negative = inhibition” value is -22.3%.

Consider `COC(=O)C/C=C\[C@@H](C)[C@@H](/C=N\OCC[C@H]1C=C[C@H](OC(C)=O)[C@@H](COC(C)=O)O1)NS(=O)(=O)c1ccc(C)cc1`, for which the activity, negative = inhibition was -2.17% [at 11.4 µM].

As for `Cc1ccc(NC(=O)CSc2nnc(-c3ccncc3)o2)cc1`, the “activity, negative = inhibition” value is -29.9%.

For `COc1cccc(-c2cc(C(F)(F)F)n3ncc(S(=O)(=O)c4ccccc4)c3n2)c1`, the “activity, negative = inhibition” value was -17.7%.

As to `CCc1cc2c(NCCO)ncnc2s1`, the “activity, negative = inhibition” value is -1.72%.

Regarding `CCc1cc2c(=O)[nH]cnc2s1`, the “activity, negative = inhibition” value was -8.19%.

As to `CCc1cc2c(NCc3ccco3)ncnc2s1`, the AC50 is 4.47 µM (active).

With `Nc1ccccc1S(N)(=O)=O`, the “activity, negative = inhibition” value was 28.3% [at 25.6 µM].

For `Cc1ccc2nc(N/N=C/c3ccccc3C#N)nc(-c3ccccc3)c2c1`, the AC50 is 10 µM (active).

For `Cc1ccc2nc(N/N=C\c3cccc(C)n3)cc(C)c2c1`, the activity, negative = inhibition is -12.3% [at 11.4 µM].

On to `Cc1nc(N/N=C/c2ccccc2)nc(N(C)c2ccccc2)c1[N+](=O)[O-]`, for which the “activity, negative = inhibition” value is -26.7%.

In the case of `Cc1cccc(N2CCN(C(=O)CSCc3c(C)noc3C)CC2)c1C`, the AC50 is 17.8 µM (active).

Regarding `Cc1noc(C)c1C(=O)N1CCC2(CCCN(c3ccccc3)C2)CC1`, the “activity, negative = inhibition” value was 8.61%.

In the case of `Cc1ccc(NC(=S)Nc2nc(CC(=O)Nc3ccccc3)cs2)cc1`, the half-maximal activity concentration (AC50) was 3.98 µM (active).

As for `COCCn1c(=O)c(-c2cccc(C#N)c2)nc2cnc(N3CCOCC3)nc21`, the “activity, negative = inhibition” value was 12.2%.

Take `NC(=O)OC[C@H](O)COc1ccc(Cl)cc1`: the “activity, negative = inhibition” value was -26.8% [at 25.6 µM].

With `COc1ccc(C(=O)Nc2scc(-c3ccc(Cl)cc3Cl)c2C(N)=O)cc1`, the AC50 is 1.26 µM (active).

Regarding `CC(C)COc1ccc(C(=O)Nc2scc(-c3ccc(Cl)cc3Cl)c2C(N)=O)cc1`, the half-maximal activity concentration (AC50) is 2.82 µM (active).

For the molecule `COCCn1c(=O)c(-c2ccc(F)cc2)nc2cnc(Oc3ccccc3)nc21`, the “activity, negative = inhibition” value was -37.8%.

`COc1cc([N+](=O)[O-])ccc1NC(=O)CCCOc1cccc(C)c1`: the AC50 was 3.98 µM (active).

Regarding `Cc1ccc(S(=O)(=O)O[C@H]2C[C@@H](C(C)(C)C)CC[C@@H]2c2ccccc2)cc1`, the half-maximal activity concentration (AC50) was 3.16 µM (active).

As for `COC(=O)[C@@]1(Cc2ccccc2)[C@H]2c3cc(C(=O)N4CCCC4)n(Cc4nc5ccccc5[nH]4)c3C[C@H]2CN1C(=O)c1ccccc1`, the AC50 is 15.8 µM (active).

Take `O=C1c2cccc3cccc(c23)C(=O)N1CC1CCN(CC(O)COc2ccc3ccccc3c2)CC1` (stereo not drawn): the AC50 was 7.08 µM (active).

On to `CC(C)NCC[C@@H](O)c1cc2ccccc2o1`, for which the activity, negative = inhibition is 31.3% [at 11.4 µM].

Take `COc1cccc(-c2cncnc2NCc2cccc(C)c2)c1`: the AC50 was 0.794 µM (active).

`Cn1cc(-c2nc3cnc(Oc4ccccc4)nc3n(C3CC3)c2=O)c2ccccc21`: the “activity, negative = inhibition” value is -13.9%.

For the molecule `Oc1ccc(Br)cc1CNn1cnnc1`, the “activity, negative = inhibition” value is -29.1%.

Regarding `CCCCS(=O)(=O)NC1=NCN(Cc2ccco2)CN1`, the AC50 result was “inactive”.

Regarding `COc1ccc(-n2c(=O)c(-c3cn(C)c4ccccc34)nc3cnc(N4CCNCC4)nc32)cc1`, the “activity, negative = inhibition” value was -40.5%.

On to `CN(Cc1ccco1)c1ncnc2ccc(-c3cccc(NS(C)(=O)=O)c3)cc12`, for which the AC50 is 7.94 µM (active).

Consider `Cc1ccc(OCC(=O)NNC(=O)c2cc3ccccc3o2)cc1`, for which the “activity, negative = inhibition” value is -12.6%.

`CC(=O)Nc1ccc(NC(=O)CSc2ncnn2-c2ccccc2)cc1`: the AC50 was 25.1 µM (active).

`CO[C@@H]1COC(=O)[C@@H](CCSC)NC(=O)C/C=C\[C@@H](C)COC(=O)CCC[C@H]1C`: the “activity, negative = inhibition” value is -34.5% [at 11.4 µM].

Turning to `O=C(O)c1ccc(SSc2ccc(C(=O)O)cn2)nc1`, the AC50 was 2.51 µM (active).

Take `CC(=O)N=c1sc(S(N)(=O)=O)nn1C`: the “activity, negative = inhibition” value is -1.35% [at 25.6 µM].

Turning to `Cc1ccc(CSc2nnc3c(n2)OC2(Nc4ccccc4-3)C(=O)Nc3ccc(F)cc32)cc1` (stereo not drawn), the AC50 is 10 µM (active).

Take `Cn1cc(-c2nc3cnc(N4CCNCC4)nc3n(-c3ccccc3)c2=O)c2ccccc21`: the “activity, negative = inhibition” value is -41.6%.

As for `C[C@@H]1C[C@H]2[C@H]3C[C@@H](F)C4=CC(=O)C=C[C@]4(C)[C@@]3(Cl)[C@@H](O)C[C@@]2(C)[C@@H]1C(=O)COC(=O)C(C)(C)C`, the activity, negative = inhibition is -30.8% [at 25.6 µM].

With `NS(=O)(=O)c1ccc(N=Nc2nc3[nH]c(=O)[nH]c(=O)c3[nH]2)cc1`, the activity, negative = inhibition was -0.933% [at 11.4 µM].

On to `Cc1cc(C)n(CC(O)COc2ccccc2)n1` (stereo not drawn), for which the AC50 is 8.91 µM (active).

Regarding `Cc1ccc(OCCCC(=O)Nc2ccccc2C(F)(F)F)cc1`, the AC50 was 6.31 µM (active).

Consider `COc1ccc(NC(=O)N2CCC3(CC2)CCN(C(=O)c2cnccn2)CC3)cc1`, for which the AC50 is 25.1 µM (active).

Consider `Cc1ccc(S(=O)(=O)N(CCCN2CCCC2=O)Cc2cc3c(C)ccc(C)c3[nH]c2=O)cc1`, for which the AC50 was 11.2 µM (active).

For `Cn1c(C(=O)Nc2ccccc2)cc2sccc21`, the AC50 was 2.51 µM (active).
